In PubChem BioAssay (NCATS) one finds Potency, activation and activity change, negative = inhibition data, which are given here for 20 compounds.

The structures appear in SMILES notation. Records with an inconclusive call do not appear. Unmarked numbers belong to inactive results. Calls of active or inactive are those of the source. The call rests on the fitted dose curve; in most records, active means well fitted curve in the direction sought with a large enough effect; inconclusive means small, poorly fitted or top-dose-only effect, or another doubt; inactive means no such curve, though single readings can be large; an effect the other way counts as inactive or inconclusive.

In assay [1] the target is Rap guanine nucleotide exchange factor 3 (Homo sapiens) (UniProt O95398). As to the kind of experiment: Confirmatory qHTS for antagonist of cAMP-regulated guanine nucleotide exchange factor 3 (EPAC1) (AID 1645880). Further: nearly all actives have a fitted effect of over 55% in size. Further: potency means the concentration at half of the fitted maximal effect. An outline of the steps:
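Released BODIPY-GDP fluoresces less than Rap1-bound BODIPY-GDP; the signal is followed at 480/540 nm at 5-min intervals over 30 min, after 5 min at room temperature. Reactions contain 100 nM EPAC1, 250 nM RAP1B-BODIPY-GDP and 50 uM GDP; results are normalized to ATA and DMSO.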
For orientation: Quantitative high-throughput screening tests each substance at several concentrations.

Assay [2] has the same target. Description: Confirmatory qHTS for agonist of cAMP-regulated guanine nucleotide exchange factor 3 (EPAC1) (AID 1645881). Further: nearly all actives have a fitted effect of over 75% in size. Further: potency means the concentration at half of the fitted maximal effect.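 On activation: EPAC1 catalysed release of BODIPY-GDP from Rap1B seen as fluorescence loss; 100% = effect of cAMP agonist control.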
Assay [3] concerns the target Rap guanine nucleotide exchange factor 4 (Homo sapiens) (UniProt Q8WZA2). Description: Confirmatory qHTS for agonist of cAMP-regulated guanine nucleotide exchange factor 4 (EPAC2) (AID 1645884).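 Further: nucleotide exchange releases bodipy-GDP from Rap1 and this lowers its fluorescence; nearly all actives have a fitted effect of over 65% in size.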 Further: potency means the concentration at half of the fitted maximal effect. On activation: on the % scale 0 is the no-effect control and ±100 the full control effect.
Assay [4] has the same target. As to the kind of experiment: Confirmatory qHTS for antagonist of cAMP-regulated guanine nucleotide exchange factor 4 (EPAC2) (AID 1645885). Further: nearly all actives have a fitted effect of over 25% in size. Further: potency means the concentration at half of the fitted maximal effect. On activity change, negative = inhibition: on the % scale 0 is the no-effect control and ±100 the full control effect.
The target in assay [5] is Rap guanine nucleotide exchange factor 3 (Homo sapiens) (UniProt O95398). As to the kind of experiment: Counterscreen qHTS for antagonist of cAMP-regulated guanine nucleotide exchange factor 3 (EPAC1) (AID 1645888). Further: % of control where 0% means no effect. The essentials: (§1)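 Measured: fluorescence of BODIPY-GDP bound to Rap1B, which falls as exchange proceeds. Conditions include 50 uM competing GDP, 5 and 30 min reads, and a later cAMP challenge for antagonist detection.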
Chain of Rap guanine nucleotide exchange factor 3 (Homo sapiens) (O95398 whole entry, looked up): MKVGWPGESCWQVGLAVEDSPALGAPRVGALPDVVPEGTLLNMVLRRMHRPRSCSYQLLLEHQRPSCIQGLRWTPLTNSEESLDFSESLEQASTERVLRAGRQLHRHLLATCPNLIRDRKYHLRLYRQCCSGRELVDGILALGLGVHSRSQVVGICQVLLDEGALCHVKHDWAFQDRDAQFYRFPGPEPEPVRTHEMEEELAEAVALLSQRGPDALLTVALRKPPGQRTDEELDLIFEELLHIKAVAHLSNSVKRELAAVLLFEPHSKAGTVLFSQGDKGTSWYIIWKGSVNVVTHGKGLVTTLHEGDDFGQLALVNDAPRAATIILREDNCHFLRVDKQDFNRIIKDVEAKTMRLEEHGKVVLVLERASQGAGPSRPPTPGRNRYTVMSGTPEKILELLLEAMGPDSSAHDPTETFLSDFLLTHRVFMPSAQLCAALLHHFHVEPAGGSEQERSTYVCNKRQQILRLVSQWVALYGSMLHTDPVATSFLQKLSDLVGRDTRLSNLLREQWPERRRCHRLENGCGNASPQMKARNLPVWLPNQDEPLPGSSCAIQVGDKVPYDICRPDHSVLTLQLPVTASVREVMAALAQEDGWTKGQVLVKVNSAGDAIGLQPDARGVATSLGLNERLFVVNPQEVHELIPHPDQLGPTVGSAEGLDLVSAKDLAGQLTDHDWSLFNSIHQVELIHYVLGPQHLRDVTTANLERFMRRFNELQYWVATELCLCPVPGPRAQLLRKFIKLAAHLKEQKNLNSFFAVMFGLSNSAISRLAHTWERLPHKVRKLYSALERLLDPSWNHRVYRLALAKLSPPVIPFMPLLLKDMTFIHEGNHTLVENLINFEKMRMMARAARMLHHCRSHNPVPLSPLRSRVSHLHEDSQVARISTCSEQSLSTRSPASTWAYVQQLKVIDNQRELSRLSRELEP
Background: A counterscreen serves to expose hits that act by an unwanted route or on another target.

Assay [6] shares this target. Description: Counterscreen qHTS for agonist of cAMP-regulated guanine nucleotide exchange factor 3 (EPAC1) (AID 1645889). Further: nearly all actives have a fitted effect of over 40% in size. Further: potency means the concentration at half of the fitted maximal effect. On activation: % of control where 0% means no effect. An outline of the steps: as §1

Chain of Rap guanine nucleotide exchange factor 4 (Homo sapiens) (Q8WZA2 whole entry, looked up): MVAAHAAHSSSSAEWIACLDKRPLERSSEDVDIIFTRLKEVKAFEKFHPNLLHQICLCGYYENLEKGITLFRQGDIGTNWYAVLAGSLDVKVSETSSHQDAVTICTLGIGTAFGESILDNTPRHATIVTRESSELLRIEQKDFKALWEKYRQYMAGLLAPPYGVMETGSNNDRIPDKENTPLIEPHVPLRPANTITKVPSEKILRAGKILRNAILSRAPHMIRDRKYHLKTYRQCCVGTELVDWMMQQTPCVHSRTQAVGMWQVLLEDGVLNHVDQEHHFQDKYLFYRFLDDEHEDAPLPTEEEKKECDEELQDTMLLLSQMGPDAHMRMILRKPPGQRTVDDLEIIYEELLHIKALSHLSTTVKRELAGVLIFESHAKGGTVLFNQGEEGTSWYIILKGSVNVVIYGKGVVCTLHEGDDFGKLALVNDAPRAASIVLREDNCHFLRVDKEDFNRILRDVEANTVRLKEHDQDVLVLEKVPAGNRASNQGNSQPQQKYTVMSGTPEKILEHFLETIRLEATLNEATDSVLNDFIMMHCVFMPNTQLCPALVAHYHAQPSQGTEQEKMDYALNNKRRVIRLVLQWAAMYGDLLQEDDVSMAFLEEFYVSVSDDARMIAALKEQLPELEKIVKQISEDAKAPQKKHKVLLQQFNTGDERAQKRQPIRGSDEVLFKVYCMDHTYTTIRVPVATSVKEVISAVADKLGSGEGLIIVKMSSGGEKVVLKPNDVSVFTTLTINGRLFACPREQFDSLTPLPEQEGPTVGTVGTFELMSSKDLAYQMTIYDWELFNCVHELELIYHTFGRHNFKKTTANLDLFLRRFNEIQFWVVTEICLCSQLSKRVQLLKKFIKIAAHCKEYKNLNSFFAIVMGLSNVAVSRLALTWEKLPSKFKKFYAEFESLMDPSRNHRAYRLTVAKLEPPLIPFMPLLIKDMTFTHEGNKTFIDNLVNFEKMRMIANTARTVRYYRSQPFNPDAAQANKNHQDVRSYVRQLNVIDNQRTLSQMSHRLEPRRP

For the compound `CC(C)c1ccc(N(C(=O)c2csnn2)C(C(=O)NC(C)(C)C)c2cccnc2)cc1` (stereo not given), the Potency result in assay [1], in assay [2], in assay [3], in assay [4], in assay [5] and in assay [6] was “inactive” throughout.

As for `C=CC[C@@H](CC(=O)NCCO)C(=O)N[C@@H](C)COC(=O)[C@H](CC=C)CC(=O)OC(C)(C)C`, the Potency entry in assay [1], in assay [2] and in assay [4] was “inactive” each time. Moreover, the activation in assay [3] was -2.5% [at 17.1 µM, percent relative to cAMP agonist control]; in assay [6] it was -7.04% [at 30.8 µM]. Moreover, in assay [5], the activity change, negative = inhibition is 2.15% [at 30.8 µM].

For the compound `CCOc1ccc(-n2c(SCC(=O)Nc3ccccc3OC)nc3c(oc4ccccc43)c2=O)cc1`, the Potency entry in assay [1], in assay [2], in assay [3], in assay [4], in assay [5] and in assay [6] was “inactive” in each case.

Take `O=CN(CCN(C=O)CN1CCCCC1)CN1CCCCC1`: the Potency entry in assay [1], in assay [2], in assay [3], in assay [4], in assay [5] and in assay [6] was “inactive” each time.

As to `CCC(=O)C1=C(c2cccc([N+](=O)[O-])c2)N(C(=O)CC)n2c(nnc2-c2ccccc2)S1`, the Potency result in assay [1], in assay [2], in assay [3], in assay [4], in assay [5] and in assay [6] was “inactive” each time.

Take `COc1cccc(-n2nnc3c(=O)n(C/C=C/c4ccccc4)cnc32)c1`: the Potency entry in assay [1], in assay [2] and in assay [4] was “inactive” in each case. In addition, the activation is 6.54% [at 17.1 µM, percent relative to cAMP agonist control] in assay [3] and 17.3% [at 30.8 µM] in assay [6]. Also, the activity change, negative = inhibition in assay [5] was 2.95% [at 30.8 µM].

Turning to `Cc1cn2c(=O)cc(COc3ccc(C(C)(C)C)cc3)nc2s1`, the Potency result in assay [1], in assay [2], in assay [3], in assay [4], in assay [5] and in assay [6] was “inactive” in each case.

As to `COc1cc(OC)c(CNC2CCCCCC2)cc1Br`, the Potency entry in assay [1], in assay [2], in assay [3], in assay [4], in assay [5] and in assay [6] was “inactive” in each case.

As to `O=C(CSCC(=O)N1CCOCC1)Nc1nc(-c2ccccc2)cs1`, the Potency entry in assay [1], in assay [2], in assay [3], in assay [5] and in assay [6] was “inactive” throughout. The Potency in assay [4] is 84.9 µM (active).

Consider `CCOCCCn1c(=N)c(C(=O)NC(C)c2ccccc2)cc2c(=O)n3cccc(C)c3nc21` (stereo not given), for which the Potency entry in assay [1], in assay [2], in assay [3], in assay [4], in assay [5] and in assay [6] was “inactive” in each case.

Turning to `CCCc1nn2c(=O)cc(COC(=O)c3cccc(NC(=O)CCc4ccccc4)c3)nc2s1`, the Potency entry in assay [1], in assay [2], in assay [3], in assay [4], in assay [5] and in assay [6] was “inactive” in each case.

Regarding `Cc1ccc(Cn2c(SCC(=O)N/N=C/c3ccc(C)o3)nc3ccccc32)cc1`, the Potency in assay [1] was 47.8 µM (active). Besides, the Potency result in assay [2], in assay [3], in assay [4], in assay [5] and in assay [6] was “inactive” throughout.

With `CC(OC(=O)c1nn(C)c(=O)c2ccccc12)C(=O)NC1CCCCC1C` (stereo not given), the Potency result in assay [1], in assay [2], in assay [3], in assay [4], in assay [5] and in assay [6] was “inactive” throughout.

Consider `Cc1ccc(NC(=O)c2cccc(NC(=O)/C=C/c3ccco3)c2)cc1C`, for which the Potency in assay [1] was 39.8 µM (active). The Potency result in assay [2] and in assay [4] was “inactive” in each case. Moreover, the activation in assay [3] was 6.06% [at 17.1 µM, percent relative to cAMP agonist control]; in assay [6], 5.53% [at 30.8 µM]. In addition, the activity change, negative = inhibition in assay [5] is -4.44% [at 30.8 µM].

As for `COc1cc(/C=C2\SC(=O)NC2=O)ccc1Oc1ccc([N+](=O)[O-])cc1[N+](=O)[O-]`, the Potency in assay [1] is 42.6 µM (active). In addition, the Potency entry in assay [2], in assay [3], in assay [4], in assay [5] and in assay [6] was “inactive” in each case.

`N#Cc1cc(C(=O)c2cc(F)ccc2O)cn(-c2nccs2)c1=O`: the Potency result in assay [1], in assay [4] and in assay [5] was “inactive” throughout. The Potency in assay [2] is 100 µM (active); in assay [3], 112 µM (active); in assay [6] it was 39.8 µM (active).

As for `CC1(C(=O)NS(=O)(=O)c2ccc(Cl)s2)CCN1C(=O)C1(c2ccc(Cl)cc2)CCC1` (stereo not given), the Potency in assay [1] is 9.53 µM (active); in assay [4] it was 8.49 µM (active). For the same compound, the Potency entry in assay [2], in assay [3], in assay [5] and in assay [6] was “inactive” in each case.

`CC(=N\NC(=O)c1ccccc1)/C(=N/O)C(=O)Nc1ccccc1`: the Potency in assay [1] is 3.16 µM (active). Besides, the Potency result in assay [2] and in assay [4] was “inactive” in each case. Besides, the activation in assay [3] was 7.97% [at 17.1 µM, percent relative to cAMP agonist control]; in assay [6], 27.9% [at 30.8 µM]. Moreover, in assay [5], the activity change, negative = inhibition was 9.03% [at 30.8 µM].

Consider `CCOC(=O)c1oc2ccccc2c1CN1CCN(C(=O)c2ccccc2)CC1`, for which the Potency entry in assay [1], in assay [2], in assay [3], in assay [4], in assay [5] and in assay [6] was “inactive” each time.

With `CC(C)(C)C(=O)NCc1ccc(C(=O)CN2C(=O)NC3(CCCC3)C2=O)s1`, the Potency entry in assay [1], in assay [2], in assay [3], in assay [4], in assay [5] and in assay [6] was “inactive” throughout.
